From PubChem BioAssay (NCI) come the findings set out here.

The panel holds about 83,000 compounds, 20% with a hit somewhere; the sample as a whole holds those more often.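 The endpoint reported here, percent growth, reads 100 for growth as untreated, 0 for no net growth and -100 for all cells dead.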 Activity calls are given as the source filed them. Rule for the calls: active = growth percent below 10; inactive = the rest.

The subject of the assay is HL-60(TB) leukemia. In words: NCI-60 one-dose screen, 48 h (100 = growth as untreated, 0 = no growth, -100 = all killed). To be noted: 10 µM unless noted.
Take `Nc1c(C(=O)Nc2ccncc2)sc2nc3c(cc12)CCCCCCCC3`: the growth was -54.9% (active).

For the compound `CCOC(=O)CSc1c([N+](=O)[O-])ncn1C`, the growth was 91.4% (inactive).

Turning to `COc1ccc(-c2cnoc2-c2ccc(OC)cc2O)cc1`, the growth is 26.4% (inactive).

In the case of `Nc1c(C(=O)Nc2cccc(Cl)c2)sc2ncc(Cl)cc12`, the growth is 88.7% (inactive).

Regarding `O=C1/C(=C(/c2ccccc2)N2CCOCC2)Cc2ccccc21`, the growth was 27.5% (inactive).

Turning to `CCOC(=O)c1sc(-c2ccc(OS(=O)(=O)c3cccs3)c(C=O)c2)nc1C`, the growth is -34.1% (active).

In the case of `COc1ccc2oc(-c3ccc(Cl)cc3)c(N3CCN(C)CC3)c2c1`, the growth is 28.2% (inactive).

As to `CC(=O)NCCN`, the growth is 103% (inactive).

`Cc1ccc2sc3c(NCCN)nc4ccccc4c3c(=O)c2c1`: the growth is 53.3% (inactive).

Consider `CC1(C)Cc2c(Br)c(Br)c(Br)c(OCC(O)CN3CCOCC3)c2O1` (configuration not stated), for which the growth is -34.1% (active).

As for `Clc1ccc(-c2nnc(COc3ccccc3Cl)o2)cc1`, the growth was 120% (inactive).

As to `Cc1nc2cc(Nc3nc(Cl)nc(Nc4ccc(F)cc4)n3)ccc2n1Cc1ccccc1`, the growth was 53.2% (inactive).

Turning to `CCOc1ccc(-n2nc(C(=O)Nc3ccccc3)nc2-c2cc(OC)c(OC)c(OC)c2)cc1`, the growth is 32.9% (inactive).

For the compound `C/C(=C(/c1ccc(O)cc1)c1ccc(OCCN2CCCC2)cc1)c1ccccc1`, the growth is 45.1% (inactive).

In the case of `Cc1cccc2c(=O)c3c(sc12)c(NCCN)nc1ccccc13`, the growth was -62.7% (active).

In the case of `CN(C)c1cccc2[nH]c(-c3[nH]ncc3Nc3ccnc(N)n3)nc12`, the growth was -42.7% (active).

As to `COc1ccc(CCNc2nc(SC)nc(-c3cccc([N+](=O)[O-])c3)c2C#N)cc1OC`, the growth is 120% (inactive).
